Test results from PubChem BioAssay AID2314 (National Center for Advancing Translational Sciences (NCATS), 2010).
Where “and” joins values, the source holds several entries; their conditions need not be identical. Equal entries are not always repeated. The whole screen tested about 300,000 compounds, of which about 37,000 (12%) were called active. The list comes from a sample in which actives are over-represented; it also holds similar structures and randomly drawn compounds. Values without a mark were called inactive. Rule as the data show it: active = max response mostly above about 13% (no sharp cut-off); inactive = mostly below about 14%.

Assay: Cycloheximide Counterscreen for Small Molecule Inhibitors of Shiga Toxin; also: read at 38.3 µM for the half of the compounds with a filed dose; 0% is about no effect
Conditions: cell reporter, cycloheximide protein synthesis inhibition counterscreen; active compounds read high

| SMILES | max response |
| --- | --- |
| O=C(CC1NCCNC1=O)Nc1ccc(Oc2ccccc2)cc1 (stereo unspecified) | 30% (active) |
| CCN1C(=NCc2ccc(OC)cc2)N[C@@H](CCc2ccccc2)[C@H](C(=O)NCc2ccc(OC)cc2)[C@H]1C | -3.38% and 1.66% |
| COc1ccc2nc(Nc3nc(-c4ccncc4)cs3)sc2c1 | 21.5% |
| CCCOC(=O)c1[nH]c2c(c1C)C(=O)CC(c1cc(OC)c(OC)c(OC)c1)C2 (stereo unspecified) | 3.17% |
| CC(=O)Nc1ccc(-c2cn3cccnc3n2)cc1 | 25.4% (active) |
| CC(NC(=O)CSc1nc2c(cc1C#N)CN(C)CC2)c1ccccc1 (stereo unspecified) | -4.77% |
| Cc1ccc(NC(=O)NC(=O)CSc2nnc(-c3ccc(OC(F)F)cc3)n2N)c(C)c1 | 11.8% |
| COc1cc(CN2CCCN(C)CC2)c([N+](=O)[O-])cc1OC | -2.2% |
| C=CCNc1nc(N)c([N+](=O)[O-])c(NC2CCCCC2)n1 | -4.11% |
| O=C(O)c1cccc(N2C(=O)Nc3ccccc3N2O)c1 | 24.6% (active) |
| COc1ccc(S(=O)(=O)Nc2ccc3oc(C)c(C(C)=O)c3c2)cc1 | -0.324% |
| Cc1ccc(NC(=O)C(CC(=O)O)C2CCCO2)c(C)c1 (stereo unspecified) | -2.11% |
| COc1ccccc1C(=O)OCC(=O)NCCNC(=O)COC(=O)c1ccccc1OC | -1.55% |
| COc1ccc(CCNC(=O)/C(C#N)=C2\N=C(NC(=O)c3cccs3)c3ccccc32)cc1 | -2.25% |
| O=C(O)c1ccccc1-c1ccccc1C(=O)Nc1cccc2ccccc12 | -3.02% |
| CCC1S/C(=N/N=C/c2ccco2)NC1=O (stereo unspecified) | 0.781% |
| O=C(CN1CCCCCC1)Nc1ccc(Cl)cc1F | 8.65% |
| CCNC(=S)N(CCN(CC)CC)Cc1cc2cc3c(cc2[nH]c1=O)OCO3 | -2.69% |
| Oc1ccc(N=Cc2sc3ccccc3c2Cl)cc1 | 25.7% (active) |
| CCC1CCCCN1C(=S)Nc1ccc(C(C)=O)cc1 (stereo unspecified) | 8.58% (active) |
| CCOC(=O)CSc1ccccn1 | -1.11% |
| CC(C)(C)c1ccc(SCCc2ccncc2)cc1 | 12.3% (active) |
| Cc1ccn2c(=O)c(C(=O)NCCC3=CCCCC3)c(O)nc2c1 | 16.1% |
| CC1CCCC(NC(=O)CN2CCN(Cc3ccc(Cl)cc3)C2=O)C1C (stereo unspecified) | -4.51% |
| O=C(CO/N=C/c1ccc(OC(F)F)cc1)NCc1ccc(F)cc1 | -1.6% |
| CC(C)C(=O)N1CCC2(CC1)Oc1ccc(F)cc1C(=O)C21CC(c2ccccc2)=NO1 (stereo unspecified) | -2.77% |
